# According to the supplement of paper PMC10941209:
# Tested on: HFF
# Assay: cell viability relative to DMSO control; higher = less cytotoxic
# Details: 1 µM; 72 h
# Experimental: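 Single-dose cytotoxicity screen of the MMV Pandemic Response Box at 1 uM on human foreskin fibroblasts (HFF), 72 h at 37 C. Viability measured by MTT (OD 550 nm) and normalised to the DMSO control (% survival).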
row,SMILES,cell viability
1,Nc1nc2c(Cc3cccnc3)c[nH]c2c(=O)[nH]1,65.2%
2,CCOC(=O)/C=C/[C@H](C[C@@H]1CCNC1=O)NC(=O)[C@@H](CC(=O)[C@@H](NC(=O)c1cc(C)on1)C(C)C)Cc1ccc(F)cc1,73.2%
3,C[C@H]1COc2c(N3CCN(C)CC3)c(F)cc3c(=O)c(C(=O)O)cn1c23,66%
4,CC(Cc1ccccc1)C(=O)Nc1ccc(Cl)cc1C(=O)O (configuration not stated),65%
5,CCCCCCCc1[nH]c2ccccc2c(=O)c1O,62%
6,O=C(/C=C/n1cnc(-c2cc(C(F)(F)F)cc(C(F)(F)F)c2)n1)NNc1cnccn1,59.7%
7,Cn1cncc1[C@@](N)(c1ccc(Cl)cc1)c1ccc2c(c1)c(-c1cccc(Cl)c1)cc(=O)n2C,61.1%
8,O=S(=O)(Nc1ccccc1)c1ccc(NC(=S)Nc2ccccc2)cc1,66.2%
9,OCCCCn1cnc2c(O)nc(NCc3ccc(Cl)c(Cl)c3)nc21,62.2%
10,O=C(Nc1cccc(C2=NCCN2)c1)c1ccc(-c2ccc(C(=O)Nc3cccc(C4=NCCN4)c3)cc2)cc1,63.4%
11,CO[C@@]1(NC(=O)Cc2cccs2)C(=O)N2C(C(=O)O)=C(COC(N)=O)CS[C@@H]21,63.7%
12,N#Cc1c(F)c(Cl)c(NCc2ccccc2)c(C#N)c1F,66.6%
13,CC(C)c1ccc(COc2cccc(-c3cc([S+](C)[O-])c(C#N)c(=O)[nH]3)c2)cc1 (configuration not stated),76.9%
14,N[C@@H]1CN(c2c(F)cc3c(=O)c(C(=O)O)cn([C@@H]4C[C@@H]4F)c3c2Cl)CC12CC2,60.8%
15,CCCCCOc1ccc(/C=C2\Oc3c(ccc(O)c3O)C2=O)c(O)c1,69.6%
16,O=S(=O)(Nc1ccc(-n2cccc2)cc1)c1ccc(Cl)c(Cl)c1,64.5%
17,Nc1ccc(-c2nc3cc(C(F)(F)F)ccc3n2C23CC4CC(CC(C4)C2)C3)cc1,66.3%
18,Cc1ccc(S(=O)(=O)Nc2cccc3cccnc23)cc1,84.2%
19,O=C(/C=C\n1cnc(-c2cc(C(F)(F)F)cc(C(F)(F)F)c2)n1)NNc1ccccn1,62%

row,SMILES,cell viability
1,CCNC(=O)Nc1cc2c(-c3ccnc(C)c3)ccc(CNC(=O)OC)c2cn1,62.7%
2,C=CCN(C(=O)OCc1ccc([N+](=O)[O-])cc1)C1CCN(CC[C@](C)(CN(C)S(=O)(=O)c2ccccc2)c2ccccc2)CC1,69.6%
3,Clc1ccc(COC(Cn2ccnc2)c2ccc(Cl)cc2Cl)c(Cl)c1 (configuration not stated),66.8%
4,CCCCC(CC)CNC(=N)NC(=N)NCCCCCCNC(=N)NC(=N)NCC(CC)CCCC (configuration not stated),63.4%
5,CCC(C)NCC(O)Cn1c2ccc(Cl)cc2c2cc(Cl)ccc21 (configuration not stated),68.3%
6,C/C(=N\NC(=O)C1CC1c1ccccc1)c1ccc(NC(=O)c2ccco2)cc1 (configuration not stated),60%
7,CC(=O)N1c2ccccc2NC2=C(C(=O)CC(C)(C)C2)C1c1ccc(OCc2ccccc2)cc1 (configuration not stated),70.4%
8,Cc1[nH]c2ccccc2c1CCNCc1ccc(/C=C/C(=O)NO)cc1,19%
9,COc1cc(C)c2c(Oc3cccc(C(F)(F)F)c3)c(OC)cc(NC(C)CCCN)c2n1 (configuration not stated),61.2%
10,NC(=S)N/N=C/c1ncccc1N,65.3%
11,Fc1ccc2c(/C=C/c3nnn[nH]3)c[nH]c2c1,71.2%
12,OC1O[C@H](CSc2ccc(F)cc2)[C@@H](O)[C@H]1O (some centres not stated),67.7%
13,CCCC(=O)OCCc1ccccc1,65.3%
14,COc1ccc(C2CNC(=O)C2)cc1OC1CCCC1 (configuration not stated),69.5%
15,CC(=O)O[C@H]1C[C@@]2(C)[C@@H](C[C@@H](O)[C@H]3[C@@]4(C)CC[C@@H](O)[C@@H](C)[C@@H]4CC[C@@]32C)/C1=C(\CCC=C(C)C)C(=O)O,63.5%
16,C(=C\c1nc2ccccc2[nH]1)/c1ccc2c(c1)OCO2,63.4%
17,Cc1ccc(C)c(OCCCCCCN2C[C@H](O)[C@@H](O)[C@H](O)[C@H]2CO)c1,64.6%
18,Nc1nc(=O)[nH]cc1F,64.8%
